# Assay results as given in paper PMC5540273 (PLoS ONE, 2017).
# Several values for one entry are separate records, joined by “and”; a condition that tells them apart may be missing. Equal entries are not always repeated. Where two headings read alike, the source gives them in different places.
# Legend:
# [1] = tested on: CDKL2; details: concentration: 1 μM, replicates: in singlicate, n = 1
# [2] = tested on: CDKL3; details: concentration: 1 μM, replicates: in singlicate, n = 1
# [3] = tested on: CDKL5; details: concentration: 1 μM, replicates: in singlicate, n = 1
# [4] = tested on: CHEK1; details: concentration: 1 μM, replicates: in singlicate, n = 1
# [5] = tested on: CHEK2; details: concentration: 1 μM, replicates: in singlicate; n = 1
# [6] = tested on: CIT; details: concentration: 1 μM, replicates: in singlicate, n = 1
# [7] = tested on: CLK1; details: concentration: 1 μM, replicates: in singlicate, n = 1
# [8] = tested on: CLK2; details: concentration: 1 μM, replicates: in singlicate, n = 1
# [9] = tested on: CLK3; details: concentration: 1 μM, replicates: in singlicate, n = 1
# [10] = tested on: CLK4; details: concentration: 1 μM, replicates: in singlicate, n = 1
# 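Further: KINOMEscan kinase panel screen.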
SMILES,%Inh ([1]; 1 µM),%Inh ([2]; 1 µM),%Inh ([3]; 1 µM),%Inh ([4]; 1 µM),%Inh [5] [%],%Inh ([6]; 1 µM),%Inh ([7]; 1 µM),%Inh ([8]; 1 µM),%Inh ([9]; 1 µM),%Inh ([10]; 1 µM),%Inh [1] [%],%Inh [2] [%],%Inh [3] [%],%Inh [4] [%],%Inh [6] [%],%Inh [7] [%],%Inh [8] [%],%Inh [9] [%],%Inh [10] [%]
COc1ccc(-c2nc3n(c2-c2ccncc2)CCC3)cc1 [SKF-104493],0% and 1%,1% and 0%,2% and 0%,0% and 13%,0,16% and 15%,16% and 11%,0% and 6%,5% and 1%,10% and 0%,,,,,,,,,
OCCOCCn1ccc2ncnc(Nc3ccc(Oc4cccc(Cl)c4)c(Cl)c3)c21,,,,,0,,,,,,0,5,0,0,2,0,0,0,0
O=C(NCCCN1CCCC1=O)c1cnc(NCc2cc(Cl)ccc2Cl)nc1NC1CCNCC1,,,,,6,,,,,,0,20,0,0,0,0,0,0,0
Clc1ccc(-c2cc(-c3c[nH]nc3-c3ccccn3)ccn2)cc1 [GW681251],,,,,0,,,,,,11,22,0,0,4,13,0,4,20
Fc1cccc(COc2ccc(Nc3ncnc4sc(-c5ccc[nH]5)cc34)cc2Cl)c1 [GW707818],,,,,21,,,,,,14,0,0,7,27,29,8,0,100
CSc1nn2c(=O)cc(N3CCOCC3)nc2n1Cc1cccc(Cl)c1Cl [GSK2347225],,,,,0,,,,,,27,0,8,15,35,40,0,100,12
Clc1cc(Nc2ncnc3cc[nH]c23)ccc1OCc1ccccn1,,,,,13,,,,,,0,31,8,14,18,13,0,5,7
Cc1cc(N2CCC(NS(=O)(=O)c3ccc(F)cc3)CC2)nc(Nc2cccc(C#N)c2)n1.O=C(O)C(F)(F)F [GSK1653537],,,,,0,,,,,,24,0,0,4,0,14,0,0,25
Cc1cccc(-c2nc(Nc3ccc4[nH]nnc4c3)c3ccccc3n2)n1 [GW867587],,,,,0,,,,,,25,0,0,0,15,0,0,0,0
CC(C)(C)c1ccc(-n2cnc3c(N)ncnc32)cc1 [SKF-97263],,,,,0,,,,,,0,0,0,34,31,36,20,19,50
C[C@H]1CC[C@@H](C(=O)Nc2ccccc2)CN1c1cc(-c2ccc3c(N)n[nH]c3c2)nc(N)n1 [GSK2283293],,,,,0,,,,,,17,0,0,0,32,18,0,0,21
COc1ccc(Nc2nccc(N3CCC(NC(=O)c4cccc(NC(C)=O)c4)C3)n2)cc1 (stereo not shown) [GSK1379732],,,,,41,,,,,,18,0,0,0,43,21,0,0,12
CN1c2ccc(-c3ccc(C(=O)NCCO)cc3)cc2-c2[nH]ncc2S1(=O)=O,,,,,65,,,,,,0,1,0,0,2,44,86,25,40
Cn1ccc2ncnc(Nc3ccc(Oc4cccc(Cl)c4)c(Cl)c3)c21,,,,,7,,,,,,23,26,23,2,0,0,0,0,1
CC(C)N1CCC(n2cnc(-c3ccc(F)cc3)c2-c2ccnc(N)n2)CC1 [SB-223132],,,,,0,,,,,,13,9,0,0,69,5,0,10,0
CNc1nccc(-c2c(-c3ccc(F)cc3)ncn2C2CCN(C)CC2)n1 [SB-222903],,,,,6,,,,,,0,0,0,0,53,0,3,12,0
Nc1nc(-c2cccnc2)c(-c2ccnc3ccccc23)s1 [GW684083],,,,,11,,,,,,20,0,0,0,45,14,0,100,38

SMILES,%Inh ([1]; 1 µM),%Inh ([2]; 1 µM),%Inh ([3]; 1 µM),%Inh ([4]; 1 µM),%Inh [5] [%],%Inh ([6]; 1 µM),%Inh ([7]; 1 µM),%Inh ([8]; 1 µM),%Inh ([9]; 1 µM),%Inh ([10]; 1 µM),%Inh [1] [%],%Inh [2] [%],%Inh [3] [%],%Inh [4] [%],%Inh [6] [%],%Inh [7] [%],%Inh [8] [%],%Inh [9] [%],%Inh [10] [%]
Nc1nccc2scc(-c3ccc4c(c3)CCN4C(=O)Cc3cc(F)ccc3F)c12 [GSK2587663],,,,,10,,,,,,17,0,0,8,27,24,0,93.5,19
Fc1cccc(COc2ccc(Nc3ncnc4cc[nH]c34)cc2Cl)c1,,,,,13,,,,,,14,11,15,10,19,7,16,10,0
Cn1ccc2ncnc(Oc3ccc(NC(=O)Nc4cccnc4)c(Cl)c3)c21,,,,,9,,,,,,3,13,14,0,5,0,5,4,32
FC(F)(F)c1cc(Nc2nccc(-c3c(-c4ccc(Cl)cc4)nn4ncccc34)n2)ccc1Cl [GW829351],,,,,4,,,,,,28,0,0,0,17,0,22,0,0
Nc1n[nH]c2nnc(-c3ccccc3)cc12 [SB-517389],,,,,0,,,,,,18,69,0,10,29,43,32,19,19
CNc1nccc(-c2c(-c3ccc(F)cc3)ncn2CCCN2CCOCC2)n1 [SB-222516],,,,,43,,,,,,6,10,2,0,0,4,16,18,3
O=C(Nc1ccccc1F)NC1CCN(c2ccnc(Nc3ccc(F)cc3)n2)C1 (stereo not shown) [GSK1379722],,,,,0,,,,,,30,0,0,8,2,21,0,24,17
CN1CCC(n2cnc(-c3ccc(F)cc3)c2-c2ccnc(NC3CCNCC3)n2)CC1 [SB-229482],,,,,39,,,,,,22,3,0,0,2,0,0,4,9
CCn1c(-c2ccncc2)nc2cnccc21 [SB-735216],,,,,0,,,,,,0,25,4,0,0,16,0,0,16
Clc1cccc(-c2nc(Nc3ccncc3)c3ccccc3n2)c1 [GW873004],,,,,0,,,,,,35,13,3,0,57,14,0,35,52
Fc1ccc(-c2ncn(CCCNCc3ccccc3)c2-c2ccncc2)cc1,,,,,0,,,,,,0,1,21,17,27,33,1,0,0
Cl.Fc1ccccc1COc1ccc(Nc2ncnc3ccc(-c4nnc(C(F)(F)F)o4)cc23)cc1Cl [GW424170],,,,,7,,,,,,0,0,0,5,11,31,0,4,13
CCC(CC)(CC)n1cnc2c(N)ncnc21 [SKF-97620],,,,,0,,,,,,0,0,23,0,13,0,0,6,16
Cl.Cn1ccc(-c2cccc(Nc3ccnc4cc(-c5nccs5)ccc34)c2)n1 [GW525701],,,,,0,,,,,,61,0,0,24,3,1,0,0,37
CCc1nc(-c2cccc(N(C)S(=O)(=O)c3ccccc3)c2)c(-c2ccnc(Nc3ccc(N4CCN(C(C)=O)CC4)nc3)n2)s1 [GSK1645895],,,,,0,,,,,,47,0,4,7,31,25,12,27,0
Cl.c1ccc(Cn2ccc3cc(Nc4ncnc5ccccc45)ccc32)cc1 [GW275568],,,,,27,,,,,,4,8,0,2,5,26,10,59,0
O=C(CCO)NCCn1ccc2ncnc(Nc3ccc(Oc4cccc(C(F)(F)F)c4)c(Cl)c3)c21,,,,,0,,,,,,9,0,0,0,0,1,0,0,5
